Measured values published in PubChem BioAssay AID1159580 (chemical genetic matrix, 2015).
Where “and” joins values, the source holds several entries; their conditions need not be identical. Equal values may be shown once. The whole screen tested about 5,500 compounds, of which about 2,000 (36%) were called active. Roughly 18% stayed inconclusive and do not appear here. Cut-off read from the data, not from the text of the source: active = normalized growth mostly below about 0.91 (no sharp cut-off); inconclusive = no clear call, values can overlap the other calls; inactive = mostly above about 0.92. Some of the results follow.

Test: chemical genetic growth profiling, strain panel (AID 1159580);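 note: tested at 20 µM; growth read once vehicle control cultures reached saturation at 30 °C; 1 = growth at the plate median or of vehicle wells; lower values mean less growth of the strain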
Conditions: S. cerevisiae deletion strains, growth OD

Measured: normalized growth

CS(=O)(=O)c1ccc([C@@H](O)[C@@H](CO)NC(=O)C(Cl)Cl)cc1
inactive: locus YAL013W, strain DEP1, hits give low values 0.978 | locus YAL021C, strain ccr4, hits give low values 1.05 | locus YAL026C, strain drs2, hits give low values 1.04 | locus YAL030W, strain snc1, hits give low values 1.01 | locus YBL061C, strain skt5, hits give low values 1.02 | locus YBR009C, strain hhf1, hits give low values 1.01 | locus YBR021W, strain FUR4, hits give low values 1.1 | locus YBR023C, strain chs3, hits give low values 1.04 | locus YBR171W, strain sec66, hits give low values 1.04 | locus YBR229C, strain ROT2, hits give low values 0.964 | locus YBR231C, strain swc5, hits give low values 1.02 | locus YBR279W, strain paf1, hits give low values 1.04 | locus YCL011C, strain gbp2, hits give low values 1.03 | locus YCL016C, strain dcc1, hits give low values 1.04 | locus YCL029C, strain bik1, hits give low values 0.981 | locus YCL069W, strain vba3, hits give low values 1.03 | locus YCR088W, strain abp1, hits give low values 1.03 | locus YDL005C, strain med2, hits give low values 1.02 | locus YDL035C, strain GPR1, hits give low values 0.988 | locus YDL040C, strain nat1, hits give low values 1.02 | locus YDL074C, strain BRE1, hits give low values 0.957 | locus YDL101C, strain DUN1, hits give low values 0.967 | locus YDL134C, strain PPH21, hits give low values 0.985 | locus YDL185W, strain tfp1, hits give low values 0.941 | locus YDL192W, strain arf1, hits give low values 0.981 | locus YDR001C, strain nth1, hits give low values 1.02 | locus YDR069C, strain doa4, hits give low values 1 | locus YDR101C, strain arx1, hits give low values 0.998 | locus YDR137W, strain rgp1, hits give low values 1.06 | locus YDR150W, strain NUM1, hits give low values 0.977 | locus YDR159W, strain sac3, hits give low values 0.942 | locus YDR162C, strain NBP2, hits give low values 0.954 | locus YDR195W, strain ref2 1.01 | locus YDR297W, strain sur2, hits give low values 1.02 | locus YDR318W, strain mcm21, hits give low values 0.998 | locus YDR334W, strain swr1, hits give low values 1.02 | locus YDR335W, strain msn5, hits give low values 1.04 | locus YDR388W, hits give low values 0.991 | locus YDR392W, strain spt3, hits give low values 0.947 | locus YDR502C, strain sam2, hits give low values 0.997 | locus YEL003W, strain gim4, hits give low values 1.01 | locus YEL037C, strain rad23, hits give low values 1.02 | locus YEL061C, strain CIN8 (second series), hits give low values 1.02 | locus YEL061C, strain CIN8, hits give low values 0.979 | locus YER015W, strain faa2, hits give low values 1.02 | locus YER016W, strain bim1, hits give low values 1.04 | locus YER110C, hits give low values 0.974 | locus YER111C, strain swi4, hits give low values 1.03 | locus YER155C, strain BEM2 (second series), hits give low values 1.03 | locus YER155C, strain BEM2, hits give low values 1 | locus YER167W, strain BCK2, hits give low values 0.985 | locus YFR010W, strain ubp6, hits give low values 1.02 | locus YGL078C, strain dbp3, hits give low values 1 | locus YGL086W, strain mad1, hits give low values 1 | locus YGL167C, strain pmr1, hits give low values 1.02 | locus YGL173C, strain kem1, hits give low values 1.02 | locus YGL227W, strain vid30, hits give low values 1.02 | locus YGL240W, strain doc1, hits give low values 0.996 | locus YGL248W, strain PDE1, hits give low values 0.968 | locus YGL253W, strain hxk2, hits give low values 1.05 | locus YGR078C, strain PAC10, hits give low values 0.993 | locus YGR135W, strain pre9, hits give low values 0.98 | locus YGR229C, strain SMI1, hits give low values 0.979 | locus YGR252W, strain gcn5, hits give low values 1.06 | locus YHR013C, strain ard1, hits give low values 1.05 | locus YHR027C, strain rpn1, hits give low values 1.02 | locus YHR030C, strain SLT2, hits give low values 0.983 and 0.994 | locus YHR079C, strain IRE1 (second series), hits give low values 0.998 | locus YHR079C, strain IRE1, hits give low values 0.982 | locus YHR094C, strain hxt1, hits give low values 0.991 | locus YHR129C, strain ARP1, hits give low values 0.989 | locus YHR142W, strain chs7, hits give low values 1.07 | locus YHR200W, strain rpn10, hits give low values 0.989 | locus YIL066C, strain RNR3, hits give low values 0.995 | locus YIL073C, strain SPO22, hits give low values 0.998 | locus YIL125W, strain kgd1, hits give low values 0.992 | locus YIR030C, strain dcg1, hits give low values 0.978 | locus YJL092W, strain hpr5, hits give low values 1.02 | locus YJL095W, strain BCK1 (second series), hits give low values 1.01 | locus YJL095W, strain BCK1, hits give low values 1 and 0.995 | locus YJL115W, strain asf1, hits give low values 1.04 | locus YJL129C, strain trk1, hits give low values 1.05 | locus YJL134W, strain LCB3, hits give low values 0.974 | locus YJL154C, strain vps35, hits give low values 1.03 | locus YJL164C, strain tpk1, hits give low values 1.01 | locus YJL166W, strain qcr8, hits give low values 1.02 | locus YJL168C, strain set2, hits give low values 0.985 | locus YJL187C, strain SWE1 (second series), hits give low values 0.975 | locus YJR043C, strain POL32, hits give low values 1.01 | locus YJR066W, strain TOR1, hits give low values 0.962 | locus YJR075W, strain HOC1, hits give low values 0.983
